This is a sample that favours compounds with a hit; in the whole collection about 2.6% have one here.
LGR2 inh – blocks bursicon-induced cAMP signaling via Drosophila LGR2. 380,000 tested, 0.35% active. AID 720647. HEK293 LGR2, CRE-luciferase, bursicon-stimulated, 4 h. inhibition, % at 9.99 µM;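 active means drop in luminescence signal, shown as inhibition above about 50% in the replicate tests, limit read from the data, passing the limit was not always enough; inconclusive means probably only some replicates passing the limit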;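 further: agonist challenge used bursicon conditioned medium at about half maximal strength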
KKLEB tox – counter-screen for CF NF-kB inhibitors: cytotoxicity | KKLEB CF airway cells viability, ATPlite luminescence, overnight; stronger effect = lower value; cells stimulated with P. aeruginosa culture filtrate | 360,000 tested, 0.36% active | activity change (cytotoxicity), % at 5 µM;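 active means corrected activity change at or below -50% at 5 µM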
TWEAK Fn14 block – inhibitors of TWEAK-Fn14 interaction signaling; inhibition, % at 10 µM; TWEAK-stimulated Fn14 reporter cells, luciferase luminescence, 8 h; 360,000 tested, 2% active; AID 1159606; in the data active means inhibition above about 50%
TROY NFkB inh – inhibitors of TROY-dependent NF-kB signaling | Q293 LMP1-TROYcd NF-kB luciferase reporter, 4 h | inhibition, % at 10 µM | 360,000 tested, 0.98% active | AID 1347056;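 active means compounds whose plate-normalised and pattern-corrected inhibition of the luciferase reporter signal at the single screening dose is 50% or more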
EWS-Fli inh – inhibitors of EWS/Fli oncoprotein transcriptional activity | A673 NR0B1-luciferase reporter, viability-normalised | inhibition, % at 12.6 µM | 350,000 tested, 0.67% active | AID 651661;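 active means mean inhibition of at least 50% after viability correction, with every replicate also passing that limit; inconclusive means mean reaches 50% but only one of two replicates passes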;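 further: firefly luciferase signal divided by Alamar Blue viability fluorescence both relative to DMSO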
CF NFkB block – cystic fibrosis NF-kB activation inhibition | KKLEB NF-kB-GFP reporter, PAF-induced, GFP fluorescence overnight | AID 588850 | 360,000 tested, 0.86% active | inhibition, % at 5 µM;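 active means at least 50% inhibition at 5 µM, scaled per plate between neutral and stimulator controls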;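 further: PAF is a Pseudomonas aeruginosa culture filtrate used as stimulus; plate controls were PAF-stimulated DMSO wells for no effect and unstimulated DMSO wells for full effect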
CF NFkB inh conf – confirmation of cystic fibrosis induced NF-kB inhibitors | inhibition, % at 5 µM | shares compounds with CF NFkB block | KKLEB CF airway cells, PAF-induced NF-kB-GFP fluorescence, overnight | 1,300 tested, 64% active | AID 602472; in the data active means inhibition above about 40%;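 further: stimulus PAF is a Pseudomonas aeruginosa filtrate and not platelet activating factor; plate controls were DMSO wells with stimulus for no effect and unstimulated DMSO wells for full effect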
An asterisk follows results filed as active; u = inconclusive; x = not tested or not shown.

SMILES	LGR2 inh	KKLEB tox	TWEAK Fn14 block	TROY NFkB inh	EWS-Fli inh	CF NFkB block	CF NFkB inh conf
Clc1cccc(Nc2nc(-c3ccncc3)nc3ccccc23)c1	x	-42	-2	21	38	64*	-40
COc1ccc(/C=C/C(=O)c2ccc([N+](=O)[O-])o2)cc1	7	-19	54*	-4	41	51*	-203
Cn1c(Sc2ccc(Br)cc2)c(C=O)c2ccccc21	44	-12	55*	x	x	67*	98*
COc1ccc(NC(=O)Nc2nnc(-c3ccncc3)s2)cc1	34	-21	43	5	-64	58*	53*
O=C(CCCc1ccccc1)NC1CC1	11	-4	-13	-9	x	-2	x
COc1ccc(/C=C/C(=O)c2cc(Br)ccc2OC(=O)c2ccco2)cc1OC	-12	1	-10	7	-8	2	x
COc1cc(-c2cc(C(=O)Nc3ccc(O)cc3)c3ccccc3n2)cc(OC)c1OC	9	1	-18	0	17	-19	x
Cc1cccc(C(=O)OC(C)C(=O)Nc2ccc(S(=O)(=O)N3CCCC3)cc2)c1O (stereo unspecified)	14	-8	10	16	5	7	x
COc1cccc(-c2nnc3sc(C4CCCCC4)nn23)c1	x	4	64*	52*	x	86*	96*
O=C1CNC[C@H]2[C@@H](c3ccc(C4=CCCCC4)cc3)[C@H](CO)N12	5	x	x	x	-2	x	x
Cc1cc(C)n(-c2nc(NC(C)(C)C)nc(NC(C)(C)C)n2)n1	x	-7	-7	4	x	-6	x
CC(C)(O)C#Cc1ccc([C@@H]2C[C@H]3CN(c4ccccc4)C(=O)[C@]34CCCN24)s1	1	-1	19	2	16	60*	44*
COc1cc(/C=C(\C#N)C(=O)N2CCOCC2)ccc1OCc1ccccc1	-33	-1	-19	-27	-50	-25	x
Cn1nnnc1Sc1ncnc2scc(-c3ccccc3C(F)(F)F)c12	u	-18	28	9	5	22	x
Cc1cc(C)nc(NC(=O)CN2C(=O)c3ccccc3S2(=O)=O)n1	6	-1	-9	16	1	1	x
COCC#Cc1ccc2c(c1)O[C@H](CN(C)S(=O)(=O)c1ccc(C)cc1)[C@H](C)CN([C@@H](C)CO)S2(=O)=O	0	x	x	x	6	x	x
O=C(Nc1ccccc1)N[C@@H]1CC[C@@H](CCNS(=O)(=O)c2ccccc2F)O[C@@H]1CO	-47	x	x	x	1	x	x
CC(=O)c1ccc(NC(=O)Nc2ccc3c(c2)N(C)C(=O)CS3)cc1	x	-34	72*	32	x	72*	53*
CN(C)CCCN(C(=O)CCOc1ccccc1)c1nc2c(F)cccc2s1	16	-27	33	21	15	85*	61*
CCCCn1c(NS(=O)(=O)c2ccc(C)cc2)c(S(=O)(=O)c2ccccc2)c2nc3ccccc3nc21	11	-16	47	64*	x	43	x
Cc1ccc(S(=O)(=O)N2[C@@H](c3ccc(C(C)(C)C)cc3)C(C(=O)O)=CC[C@H]2c2ccc(C(C)C)cc2)cc1	18	12	94*	87*	-17	62*	53*
CO[C@@H]1CN(C)C(=O)c2ccc(NC(=O)Nc3ccccc3F)cc2OC[C@H](C)N(Cc2ccccc2C(=O)O)C[C@H]1C	11	x	x	x	-16	x	x
CC(=O)OCC(=O)[C@@]12OC(C)(C)O[C@@H]1CC1C3C[C@H](F)C4=CC(=O)C=CC4(C)[C@@]3(F)C(O)CC12C (stereo partly specified)	-2	2	-20	9	-3	73*	37
Cc1nn(C)cc1NC(=O)C[C@H]1CC[C@H]2[C@H](COc3ccc(NC(=O)NC(C)C)cc3C(=O)N2C)O1	4	x	x	x	1	x	x
C[C@@H]1CN([C@@H](C)CO)C(=O)c2cc(NC(=O)Nc3ccccc3)ccc2O[C@H]1CN(C)S(=O)(=O)c1ccc(Cl)cc1	-4	x	x	x	5	x	x
SMILES	LGR2 inh	KKLEB tox	TWEAK Fn14 block	TROY NFkB inh	EWS-Fli inh	CF NFkB block	CF NFkB inh conf
O=c1cc(-c2ccccc2)[nH]n1-c1ccccc1	3	-4	1	53*	-4	58*	32
O=c1cc(-c2ccc([N+](=O)[O-])cc2)c2ccc(O)cc2o1	22	14	-13	21	4	53*	25
COc1ccc(-n2cc(-c3ccccc3)c3c(N4CC(C)OC(C)C4)ncnc32)cc1 (stereo unspecified)	5	-16	40	32	4	82*	72*
C/C=C/c1cnc2c(c1)C(=O)N([C@H](C)CO)C[C@H](C)[C@@H](CN(C)C(=O)NC1CCCCC1)O2	-1	x	x	x	-6	x	x
COC(=O)c1ccc(C(=O)NC2CCCc3c2cnn3-c2cc(F)cc(F)c2)nc1 (stereo unspecified)	-3	-9	14	-20	53*	17	x
Cc1noc(C)c1NC(=O)N(C)C[C@@H]1Oc2ccc(NS(=O)(=O)c3ccc(F)cc3)cc2C(=O)N([C@@H](C)CO)C[C@H]1C	-12	x	x	x	-5	x	x
Nc1c(C(=O)Nc2ccccc2)sc2ncc([N+](=O)[O-])cc12	-12	14	-28	-26	-56	-18	x
O=C(O)Cn1cc(/C=c2/sc3nc4ccccc4n3c2=O)c2ccccc21	-148	12	-24	35	-151	-5	x
Cc1ccc([C@@H]2CC=C(C(=O)O)[C@H](c3ccc(C(C)(C)C)cc3)N2S(=O)(=O)c2ccc(C)cc2)cc1	2	0	52*	65*	-5	51*	22
CCN=c1scc(-c2ccc(F)cc2)n1/N=C/c1ccccn1	-39	-25	24	-21	-67	-8	x
